# Data: the supplement of paper PMC6555819
# Legend:
# Experiment in all cases: PBM binding z-score (relative to random genomic background probes); higher = stronger binding; sequences stand for … in GC…GCGATTGACAGCGTAGAATGAAGG
# [1] = tested on: FXR:RXRa (NR concentration 270 nM, RXRa partner concentration 90 nM)
# Outline: (§1)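 Ligand-free nuclear receptor dimers were bound for 1 h to custom Agilent 4×180K protein-binding microarrays. Detection used antibodies against each partner (one per run). Binding z-scores rest on regression-normalized fluorescence, with random background probes as the reference.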
# [2] = tested on: LXRa:RXRa (NR concentration 270 nM, RXRa partner concentration 90 nM)
# Outline: as §1
# [3] = tested on: LXRa homodimer (NR concentration 270 nM)
# Outline: as §1
# [4] = tested on: LXRb:RXRa (NR concentration 270 nM, RXRa partner concentration 90 nM)
# Outline: as §1
# [5] = tested on: LXRb homodimer (NR concentration 270 nM)
# Outline: as §1
# [6] = tested on: PPARa:RXRa (NR concentration 270 nM, RXRa partner concentration 90 nM)
# Outline: as §1
# [7] = tested on: PPARg:RXRa (NR concentration 180 nM, RXRa partner concentration 90 nM)
# Outline: as §1
# [8] = tested on: PPARg:RXRa 270nM:90nM, anti-RXR (NR concentration 270 nM, RXRa partner concentration 90 nM)
# Outline: as §1
# [9] = tested on: PPARg:RXRa 30nM:10nM, anti-RXR (NR concentration 30 nM, RXRa partner concentration 10 nM)
# Outline: as §1
# [10] = tested on: PPARg:RXRa 90nM:30nM, anti-RXR (NR concentration 90 nM, RXRa partner concentration 30 nM)
# Outline: as §1
# [11] = tested on: PPARg:RXRa DBDmut IVT, anti-RXR (DBD mutation: RXRa K156A/R161A, NR concentration 270 nM, RXRa partner concentration 90 nM)
# Outline: as §1
# [12] = tested on: PPARg:RXRa IVT, anti-PPARg (NR concentration 270 nM, RXRa partner concentration 90 nM)
# Outline: as §1
# [13] = tested on: PPARg DBDmut:RXRa IVT, anti-PPARg (DBD mutation: PPARg1 K132A/R137A, NR concentration 270 nM, RXRa partner concentration 90 nM)
# Outline: as §1
# [14] = tested on: PPARg DBDmut IVT, anti-PPARg (DBD mutation: PPARg1 K132A/R137A, NR concentration 270 nM)
# Outline: as §1
# [15] = tested on: PPARg homodimer (NR concentration 180 nM)
# Outline: as §1
# [16] = tested on: PXR:RXRa (NR concentration 270 nM, RXRa partner concentration 90 nM)
# Outline: as §1
# [17] = tested on: PXR homodimer (NR concentration 270 nM)
# Outline: as §1
# [18] = tested on: RARa:RXR (NR concentration 270 nM, RXRa partner concentration 90 nM)
# Outline: as §1
# [19] = tested on: RARa homodimer (NR concentration 270 nM)
# Outline: as §1
# [20] = tested on: RARb:RXRa (NR concentration 270 nM, RXRa partner concentration 90 nM)
# Outline: as §1
Sequence,PBM binding z-score [1],PBM binding z-score [2],PBM binding z-score [3],PBM binding z-score [4],PBM binding z-score [5],PBM binding z-score [6],PBM binding z-score [7],PBM binding z-score [8],PBM binding z-score [9],PBM binding z-score [10],PBM binding z-score [11],PBM binding z-score [12],PBM binding z-score [13],PBM binding z-score [14],PBM binding z-score [15],PBM binding z-score [16],PBM binding z-score [17],PBM binding z-score [18],PBM binding z-score [19],PBM binding z-score [20]
GGGACGAGGGCAAGTTGATAGCAGAGTTTGATGG,1.19,0.762,0.0189,1.18,0.857,1.42,1.09,1.2,0.448,0.913,2.39,2.34,-0.115,0.569,1.21,1.15,0.763,0.688,-0.141,2.91
CGAACTAGGTCAACCAGGACAGTGAATACATTGA,4.29,2.78,0.571,2.31,0.00788,4.98,8.21,6.58,4.17,5.96,8.5,8.35,1.56,1.35,1.73,2.02,0.839,2.3,0.835,4.17
CCTAGCAGGCCAGGGGCACTCAAGCATTTCGCTT,-0.742,-0.659,-0.647,-0.578,-1.19,-0.331,-0.281,-0.0349,-0.949,-0.765,0.0628,-0.609,-1.68,-1.6,-1.02,-0.801,-0.66,-0.684,-1.15,0.377
TCTGCTAGGTCAGTTGGTCCGCTAACGAGCTGCC,0.769,0.595,-0.724,0.186,0.781,0.869,-0.334,1.28,1.13,0.949,2.64,2.46,0.84,0.95,-0.535,-0.0468,-0.863,-0.00908,-1.31,3.12
ATGTCTAGGTAAAGTTCAGTGAAAGATCGATAGA,1.21,1.74,1.26,1.15,0.816,2.56,3.51,4.55,2.43,4.25,1.29,2.46,1.14,1.13,1.69,2.12,1.98,1.13,1.09,2.84
GATACAGGGTCAAGGCCACAGTACGCGTATTGAT,6.86,4.11,0.0617,3.76,-0.0921,5.98,6.37,5.82,2.54,4.69,2.24,4.31,0.644,0.508,2.25,4.14,0.451,4.64,0.787,4.67
ACTATTAGTTGAGAAGAGGGCAACCGATAGGTTG,0.199,0.323,0.0723,-0.0222,0.248,0.44,0.56,0.246,0.12,0.365,0.072,0.463,1.02,0.853,0.882,0.779,0.445,0.623,1.19,1.32
CAAACTAGGTCACGAAAGGTCAATGTCGAATGAC,7.08,7.86,6.57,7.03,1.87,6.73,10.3,8.29,6.83,8.33,8.46,9.35,5.05,3.62,4.79,6.78,1.92,7.1,1.91,5.86
CGTCCAAGGGCATAGGAGGTCAGTGAAGACAGAT,3.02,5.05,1.32,2.56,-0.901,3.11,1.15,1.38,-0.000502,0.667,0.6,2.11,-0.528,-0.863,1.67,4.38,1.16,3,0.923,3.53
CCTACTGGGCCAAAAAGGTCATTGAGGCCGATAA,3.73,4.24,2.98,4.11,0.134,4.69,3.3,3.92,1.27,3,3.53,3.88,-0.547,-0.0751,2.79,5.38,10.7,5.6,2.12,3.8
CGTCCAAGGTCAAGGTCCGTGAAAGAGACTCGAA,7.33,5.22,0.155,3.84,0.0848,5.79,5.02,5.3,1.9,3.92,3.62,3.88,0.152,-0.702,2.49,3.69,0.711,4.47,0.5,5.29
ATATGTAGGGTATCGGGTCATTCAGTTTGCGCAT,2.08,2.17,1.58,3.25,1.84,4.3,5.64,5.05,2.42,4.32,6.53,6.58,2.46,2.33,2.08,3.66,7.07,2.95,0.891,2.09
ATCTATAGGTAAGACTCAGTTCAGTGAAGAACGC,0.179,0.424,0.389,0.171,0.635,0.073,0.534,0.23,0.292,0.169,1,0.562,0.789,1.3,0.365,1.49,1.21,0.627,0.874,0.432
AGAATGAGGTTAAGATCAGTGAAACAGAATACAT,2.32,3.08,0.0147,1.91,-0.196,3.6,2.38,2.25,1.23,1.78,2.35,2.8,1.66,0.567,0.498,1,-0.347,1.84,-0.219,1.74
CCTTACGGGTCACTGTCAGGTTATAGCATTTGGA,5.05,4.27,0.129,3.23,-0.0879,4.73,3.83,4.04,1.22,2.8,3.32,3.7,0.509,-0.255,3.86,3.99,-0.056,4.71,1.03,3.87
